{"source": "PubChem BioAssay (NCATS)", "note": "Results filed as inconclusive are left out. Entries that show only a call come without a potency. Unmarked numbers belong to inactive results. Activity calls are given as the source filed them. The call rests on the fitted dose curve; in most records, active means well fitted inhibition curve with a large enough effect; inconclusive means small, poorly fitted or top-dose-only effect; inactive means flat fitted curve, though single readings scatter. Potency means the concentration at half of the fitted maximal effect."}
{"molecular_target": "Calcium and integrin-binding protein 1 (Homo sapiens) (UniProt Q99828)", "sequence (Q99828 whole entry, looked up)": "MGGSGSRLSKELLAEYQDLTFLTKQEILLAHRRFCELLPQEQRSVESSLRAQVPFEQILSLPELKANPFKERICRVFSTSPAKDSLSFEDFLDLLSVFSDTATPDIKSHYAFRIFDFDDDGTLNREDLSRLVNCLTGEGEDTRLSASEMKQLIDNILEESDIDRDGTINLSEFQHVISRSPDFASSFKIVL", "experiment": "Primary qHTS for Identification of Calcium Integrin Binding Protein 1 (CIB1) Competitor (AID 1508620);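 on activity change, negative = inhibition: GST tagged CIB1 binding a fluorescein labelled alphaIIb integrin peptide tracer; top concentration of the series differs between compounds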", "conditions": "CIB1-GST / FITC-alphaIIb peptide fluorescence polarization; series mostly up to 114 µM", "procedure,_shortened": "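Fluorescence polarization competition: CIB1-GST (1 uM final) preincubated with compound 15 min at room temperature, then FITC-labeled alphaIIb peptide (100 nM final) added for another 15 min. Polarization read at Ex 480/Em 540.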"}
{"smiles": "COc1cc(/C=C2\\CCCN([C@@H](C)c3ccc(F)cc3)C2=O)ccc1-n1cnc(C)c1", "Potency": "inactive"}
{"smiles": "CC(=O)OCC(=O)[C@@]12O[C@@H]1C[C@H]1[C@@H]3CC=C4C[C@@H](O)CC[C@]4(C)[C@H]3CC[C@@]12C", "Potency": "inactive"}
{"smiles": "CN(C)CCOC(C)(c1ccccc1)c1ccc(Cl)cc1", "note": "(stereo not drawn)", "Potency": "inactive"}
{"smiles": "COc1ccc(-c2csc(NC(=O)[C@H]3CCCCN3S(=O)(=O)c3ccc(C)cc3)n2)cc1", "Potency": "inactive"}
{"smiles": "C=C1C(=O)OC2C1CCC1(C)C(O)CCC(=C)C21", "note": "(stereo not drawn)", "Potency": "inactive"}
{"smiles": "CC(C)(C)NC(=O)[C@H]1CC[C@H]2[C@@H]3CC[C@H]4NC(=O)CC[C@]4(C)[C@H]3CC[C@]12C", "Potency": "inactive"}
{"smiles": "CC(C)c1c(O)ccc2c1CC[C@H]1C(C)(C)CCC[C@]21C", "Potency": "inactive"}
{"smiles": "COc1ccc(-c2ccc3c(N4CCOCC4C)nc(N4CCOCC4C)nc3n2)cc1CO", "note": "(stereo not drawn)", "Potency": "inactive"}
{"smiles": "C=C(C)C1=C[C@@]2(C)C(=CC1=O)CC[C@@H](O)[C@@H]2C", "Potency": "inactive"}
{"smiles": "C=C1CCN([C@H](C)[C@](O)(Cn2cncn2)c2ccc(F)cc2F)CC1", "Potency": "inactive"}
{"smiles": "O=C(C1CCCCC1)N(CCN1CCN(c2ccccc2O)CC1)c1ccccn1", "Potency": "inactive"}
{"smiles": "C[C@H](Oc1cc(-c2cnn(C3CCNCC3)c2)cnc1N)c1c(Cl)ccc(F)c1Cl", "Potency": "inactive"}
{"smiles": "CC1(C(=O)Nc2ccc(F)nc2)CCCN1c1nc(Nc2cc(C3CC3)[nH]n2)c2cccn2n1", "note": "(stereo not drawn)", "Potency": "inactive"}
{"smiles": "CCC(C)c1ccc(NC(=O)Cn2cnc3c2c(=O)n(C)c(=O)n3C)cc1", "note": "(stereo not drawn)", "Potency": "inactive"}
{"smiles": "C=C1C(=O)OC2CC(C)C(CCC(C)=O)=CCC12", "note": "(stereo not drawn)", "Potency": "inactive"}
{"smiles": "Cc1cc(F)ccc1-c1nc(NCCN=C(N)NC#N)nc2c1ccc(=O)n2-c1c(F)cccc1F", "Potency": "inactive"}
{"smiles": "C[C@@H]1O[C@@H](O[C@H]2[C@H](OC(=O)[C@]34CCC(C)(C)C[C@H]3C3=CCC5[C@@]6(C)C[C@H](O)[C@H](O[C@@H]7O[C@H](CO)[C@@H](O)[C@H](O)[C@H]7O)[C@](CO)(C(=O)O)C6CC[C@@]5(C)[C@]3(C)C[C@H]4O)OC[C@H](O)[C@@H]2O)[C@H](O)[C@H](O)[C@H]1O[C@@H]1OC[C@@H](O)[C@H](O[C@@H]2OC[C@](O)(CO)[C@H]2O)[C@H]1O", "note": "(stereo partly drawn)", "activity change, negative = inhibition": "3.47% [at 12.4 µM]"}
{"smiles": "CN(C)c1cccc(Oc2cnc(Nc3cccc(O)c3)nc2)c1", "Potency": "inactive"}
{"smiles": "C/C=C/C1=CC2=C(CO1)C(=O)C(C)(OC(=O)c1c(C)cc(O)cc1OC)C(O)C2", "note": "(stereo not drawn)", "Potency": "inactive"}
{"smiles": "O=C(Cc1c(F)cccc1F)Nc1cc(OCc2ccc(Cl)cc2)ccn1", "Potency": "inactive"}
{"smiles": "COc1cc(N2CCC(N3CCN(C)CC3)CC2)ccc1Nc1ncc(Cl)c(Nc2ccccc2P(C)(C)=O)n1", "Potency": "inactive"}
{"smiles": "CO[C@H]1[C@@H](O)[C@H](O[C@H]2CC[C@@]3(C)C(CCC4C3CC[C@]35COC6(COC(=O)C6)C3CCC45O)C2)O[C@@H](C)[C@@H]1OC1OC(CO)C(OC2OC(CO)C(O)C(O)C2O)C(O)C1O", "note": "(stereo partly drawn)", "Potency": "inactive"}
{"smiles": "CC(C)c1ccc(NC(=O)c2cccs2)c(-c2nc3ccccc3[nH]c2=O)c1", "Potency": "inactive"}
{"smiles": "C[C@H]1CC[C@@]2(OC1)O[C@H]1CC3[C@@H]4CC[C@@H]5C[C@@H](O[C@@H]6O[C@H](CO)[C@@H](O[C@@H]7O[C@@H](C)[C@H](O)[C@@H](O)[C@H]7O)[C@H](O)[C@H]6O[C@@H]6O[C@H](CO)[C@@H](O)[C@H](O)[C@H]6O)CC[C@]5(C)C4CC[C@]3(C)[C@H]1[C@@H]2C", "note": "(stereo partly drawn)", "Potency": "inactive"}
{"smiles": "CC(=O)O[C@@H]1[C@@H](O)[C@H](O[C@@H]2[C@@H](O)[C@@H](O)[C@H](O[C@H]3[C@H](O[C@H]4[C@H](O[C@H]5CC[C@@]6(C)C(CC[C@]7(C)C6CC=C6[C@@H]8CC(C)(C)CC[C@]8(C(=O)O)CC[C@]67C)[C@]5(C)CO)O[C@H](CO)[C@@H](O)[C@@H]4O)OC[C@@H](O)[C@@H]3O)O[C@H]2C)OC[C@H]1O", "note": "(stereo partly drawn)", "Potency": "inactive"}
{"smiles": "CCCSc1nc(N[C@@H]2C[C@H]2c2ccc(F)c(F)c2)c2nnn([C@@H]3C[C@H](OCCO)[C@@H](O)[C@H]3O)c2n1", "Potency": "inactive"}
{"smiles": "CC1=C(C(=O)OC2CCCCC2)C(c2ccc([N+](=O)[O-])cc2)C2=C(CC(C)(C)CC2=O)N1", "note": "(stereo not drawn)", "Potency": "17.8 µM (active)"}
{"smiles": "CC(CCC1(O)OC2CC3C4CC=C5CC(O[C@@H]6O[C@H](CO)[C@@H](O[C@@H]7O[C@@H](C)[C@H](O)[C@@H](O)[C@H]7O)[C@H](O)[C@H]6O[C@@H]6O[C@@H](C)[C@H](O)[C@@H](O)[C@H]6O)CCC5(C)C4CCC3(C)C2C1C)CO[C@@H]1O[C@H](CO)[C@@H](O)[C@H](O)[C@H]1O", "note": "(stereo partly drawn)", "Potency": "inactive"}
